“And” between values parts separate entries of the source, which are not always exact repeats. Equal entries are not always repeated. The source made the active and inactive calls.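 The calls were made as follows, unless noted: active = at least 20% inhibition of 6-phosphogluconate dehydrogenase activity; inactive = the rest.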
Tested on: not listed separately
Test: P. berghei load reduction in hepatocytes – cell-based, HepG2, luciferase luminescence, HepG2 viability, primary screen (AID 624349; in the data active = parasite load remaining mostly below about 12%, no sharp cut-off; inactive = mostly above about 10%;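 also: 100% = mean of DMSO negative control wells on the same plate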)
Conditions: P. berghei liver stage in HepG2, luciferase luminescence, concentration not given here; parasite load remaining: stronger effect = lower value; viability: measured here: HepG2 viability without parasites

SMILES	parasite load remaining	viability
O=c1c(-c2ccc(O)cc2)coc2cc(O)ccc12	225% (inactive)	94.2%
O=C(O)c1cc(=O)c2cccc(O)c2[nH]1	174% (inactive)	71.4%
C[C@@]12C(=O)OC(=O)[C@]1(C)[C@H]1CC[C@@H]2O1	-0.2% (inactive)	9.1%
O=C(O)c1cc2ccccc2[nH]1	53.6% (inactive)	75.3%
CC(CCc1ccc(O)cc1)NCCc1ccc(O)c(O)c1 (configuration not stated)	118% (inactive) and 72.9% (inactive) and 42.2% (inactive)	109% and 73.6% and 115%
CCOC(=O)[C@H](CCc1ccccc1)N[C@H](C)C(=O)N1C2CCCCC2C[C@H]1C(=O)O (some centres not stated)	125% (inactive)	94.3%
O=C(/C=C/c1ccccc1)c1ccc(O[C@@H]2O[C@H](CO)[C@@H](O)[C@H](O)[C@H]2O)cc1O	121% (inactive)	96.4%
COc1cc(OC)c2ccc(=O)oc2c1	128% (inactive)	69.7%
CC(=O)N[C@@H]1[C@@H](O)[C@H](O)[C@@H](CO)O[C@H]1O	72.2% (inactive)	78.3%
CCN1CCCC1CNC(=O)c1cc(S(N)(=O)=O)ccc1OC (configuration not stated)	39.8% (inactive) and 78.3% (inactive)	52.6% and 93.4%
NC1(C(=O)O)CCCC1	96.4% (inactive)	69.9%
NC1=NCCN1CC(=O)O	89.9% (inactive)	69.9%
NC(Cn1ccc(=O)c(O)c1)C(=O)O (configuration not stated)	81.8% (inactive) and 76.8% (inactive)	72.6%
COC1=CC(=O)C=C(OC)C1=O	122% (inactive)	94.3%
N#Cc1ccc2c(c1)N(CCCN1CCC(O)CC1)c1ccccc1S2	134% (inactive)	87.2%
C=NC(C(=O)NC1C(=O)N2C1SC(C)(C)C2C(=O)O)c1ccccc1 (configuration not stated)	130% (inactive)	74.4%

Tested on: Hepatitis C virus NS3 helicase
Test: blockers of NS3h binding to ssDNA – biochemical, fluorescence polarization, LOPAC1280 library, primary screen (AID 687035; in the data active = inhibition above about 37%)
Conditions: Purified HCV NS3 helicase, Cy5-dT15 ssDNA binding fluorescence polarization; stronger effect = higher value; concentration not given here

SMILES	inhibition
O=c1c(-c2ccc(O)cc2)coc2cc(O)ccc12	-4% (inactive)
NC(=O)c1cccc(N)c1	0% (inactive)
O=C(O)c1cc([N+](=O)[O-])ccc1NCCCc1ccccc1	-4% (inactive)
CC(CCc1ccc(O)cc1)NCCc1ccc(O)c(O)c1 (configuration not stated)	-1% (inactive)
CCN1CCCC1CNC(=O)c1cc(S(N)(=O)=O)ccc1OC (configuration not stated)	-1% (inactive)

Tested on: not listed separately
Test: compounds altering Cy5-DNA-NS3h complex signal – biochemical, LOPAC1280, artefact control for HCV NS3 helicase inhibitor project (AID 687037; call rule not given here)
Conditions: Cy5-DNA-NS3h complex fluorescence interference counterscreen

SMILES	fluorescence ratio (interference)
O=c1c(-c2ccc(O)cc2)coc2cc(O)ccc12	1 (inactive)
NC(=O)c1cccc(N)c1	1 (inactive)
O=C(O)c1cc([N+](=O)[O-])ccc1NCCCc1ccccc1	1 (inactive)
CC(CCc1ccc(O)cc1)NCCc1ccc(O)c(O)c1 (configuration not stated)	1 (inactive)
CCN1CCCC1CNC(=O)c1cc(S(N)(=O)=O)ccc1OC (configuration not stated)	1.1 (inactive)

Biological target: 6-phosphogluconate dehydrogenase, decarboxylating (Homo sapiens) (UniProt P52209)
Test: inhibition of human phosphogluconate dehydrogenase – biochemical, recombinant enzyme, NADPH absorbance, primary screen (AID 1159550)
Conditions: recombinant 6PGD, NADPH absorbance 341 nm; at 10 µM; stronger effect = higher value

Chain of 6-phosphogluconate dehydrogenase, decarboxylating (Homo sapiens) (P52209 whole entry, looked up): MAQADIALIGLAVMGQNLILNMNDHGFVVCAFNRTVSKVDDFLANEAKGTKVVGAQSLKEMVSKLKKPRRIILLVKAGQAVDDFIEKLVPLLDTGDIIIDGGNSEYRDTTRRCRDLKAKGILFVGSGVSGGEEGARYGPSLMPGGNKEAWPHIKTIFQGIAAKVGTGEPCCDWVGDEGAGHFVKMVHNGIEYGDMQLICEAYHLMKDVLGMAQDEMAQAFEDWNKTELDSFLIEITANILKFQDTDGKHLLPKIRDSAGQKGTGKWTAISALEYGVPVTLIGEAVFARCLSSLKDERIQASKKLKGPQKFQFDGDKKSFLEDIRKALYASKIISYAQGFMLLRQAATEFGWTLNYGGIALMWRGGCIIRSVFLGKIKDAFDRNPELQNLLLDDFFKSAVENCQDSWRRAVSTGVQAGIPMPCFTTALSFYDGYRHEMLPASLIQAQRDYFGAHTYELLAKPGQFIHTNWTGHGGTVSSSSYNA

SMILES	inhibition
O=c1c(-c2ccc(O)cc2)coc2cc(O)ccc12	6.36% (inactive)
O=C(O)c1cc(=O)c2cccc(O)c2[nH]1	4.89% (inactive)
COc1c2ccoc2nc2c(OC)c(OCC(O)C(C)(C)O)ccc12 (configuration not stated)	-4.68% (inactive)
NC(=O)c1cccc(N)c1	10.1% (inactive)
CC(C)=CCc1c2c(c3occ(-c4ccc(O)c(O)c4)c(=O)c3c1O)C=CC(C)(C)O2	10.7% (inactive)
O=c1c(O)c(-c2ccccc2)oc2cc(O)ccc12	-10.2% (inactive)
O=C(O)c1cc([N+](=O)[O-])ccc1NCCCc1ccccc1	11.2% (inactive)
C[C@@]12C(=O)OC(=O)[C@]1(C)[C@H]1CC[C@@H]2O1	-26.6% (inactive)
C=C[C@@](C)(O)CCC1C(=C)C[C@H](O)C2C(C)(C)CCCC12C (some centres not stated)	15.2% (inactive)
CCOC(=O)C1=C(O)C(=O)N(Cc2ccccc2)C1	-9.58% (inactive)
CCCC(=O)Nc1ncnc2c1ncn2[C@@H]1O[C@@H]2COP(=O)(O)O[C@H]2[C@H]1OC(=O)CCC	10.5% (inactive)
CC(C(=O)O)[C@H]1CCC2C3CC=C4C[C@@H](O)CC[C@]4(C)C3CC[C@@]21C (some centres not stated)	8.3% (inactive)
CC1(C)C=Cc2cc3ccc(=O)oc3cc2O1	5.11% (inactive)
CC(=O)c1c(O)c(C)c(O)c2c1OC1=CC(=O)C(C(C)=O)C(=O)C12C (configuration not stated)	-11.1% (inactive)
O=C(O)c1cc2ccccc2[nH]1	0.53% (inactive)
O=C1C=CC(=C(c2ccc(O)cc2)c2ccc(O)cc2)C=C1	7.03% (inactive)
COc1c(OC)c2occc2c2oc(=O)ccc12	-3.21% (inactive)
CC(CCc1ccc(O)cc1)NCCc1ccc(O)c(O)c1 (configuration not stated)	1.78% (inactive)
CON	3.11% (inactive)
CCOC(=O)[C@H](CCc1ccccc1)N[C@H](C)C(=O)N1C2CCCCC2C[C@H]1C(=O)O (some centres not stated)	7.88% (inactive)

SMILES	inhibition
O=C(/C=C/c1ccccc1)c1ccc(O[C@@H]2O[C@H](CO)[C@@H](O)[C@H](O)[C@H]2O)cc1O	4.22% (inactive)
COc1cc(OC)c2ccc(=O)oc2c1	9.07% (inactive)
Oc1cc(O)c2c(c1)O[C@H](c1cc(O)c(O)c(O)c1)[C@H](O)C2	-13.7% (inactive)
Cc1ccc2c(c1)CC[C@H]1CC(=O)CC[C@]21C	-2.97% (inactive)
CC(=O)N[C@@H]1[C@@H](O)[C@H](O)[C@@H](CO)O[C@H]1O	-7.13% (inactive)
CC(=O)O[C@@H]1CC[C@@]2(C)C(C[C@@H](OC(C)=O)[C@@]3(C)C4=CC(=O)O[C@@H](c5ccoc5)[C@]4(C)CCC23)C1(C)C (some centres not stated)	-14.7% (inactive)
C[C@]12CCC3c4ccc(OS(=O)(=O)O)cc4CCC3C1CC[C@H]2O (some centres not stated)	3.17% (inactive)
CCN1CCCC1CNC(=O)c1cc(S(N)(=O)=O)ccc1OC (configuration not stated)	-9.64% (inactive)
NC1(C(=O)O)CCCC1	-12.6% (inactive)
NC1=NCCN1CC(=O)O	-2.27% (inactive)
NC(Cn1ccc(=O)c(O)c1)C(=O)O (configuration not stated)	17.3% (inactive)
CC1=CCc2c(cc3oc(C)cc(=O)c3c2O)OC1	0.892% (inactive)
COC(=O)c1c(C)cc(O)cc1O	7.84% (inactive)
COC1=CC(=O)C=C(OC)C1=O	1.73% (inactive)
COc1cc(C)c2c(=O)cc(-c3ccccc3)oc2c1	5.95% (inactive)
N#Cc1ccc2c(c1)N(CCCN1CCC(O)CC1)c1ccccc1S2	-2.33% (inactive)
C=NC(C(=O)NC1C(=O)N2C1SC(C)(C)C2C(=O)O)c1ccccc1 (configuration not stated)	-2.44% (inactive)
O=C1c2ccc(O)c(O)c2C(=O)c2c(O)ccc(O)c21	4.26% (inactive)
COc1c2ccoc2c(OC)c2oc(=O)ccc12	6.1% (inactive)
O=c1[nH]c2cc(Cl)c(Cl)cc2[nH]c1=O	1.1% (inactive)

Source: PubChem BioAssay
